Shown are actives, neighbours in structure and some others; about 28% of the full set was active somewhere.
CYP2C19 inh = blockers of cytochrome P450 2C19 activity – biochemical, luminescence, ADME assay, primary screen | hit rate 21% among 96,000 | inhibition, % at 5 µM | CYP2C19 Supersomes, luciferin-H EGE luminescence, 30 min | P33261;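 active = CYP2C19 inhibition above a set limit at 5 µM in the primary screen, cut at about 50% in these data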;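 also: plate controls were negative control wells for no effect and 2.5 mM tranylcypromine positive control for full effect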
Target sequence (P33261 whole entry, looked up): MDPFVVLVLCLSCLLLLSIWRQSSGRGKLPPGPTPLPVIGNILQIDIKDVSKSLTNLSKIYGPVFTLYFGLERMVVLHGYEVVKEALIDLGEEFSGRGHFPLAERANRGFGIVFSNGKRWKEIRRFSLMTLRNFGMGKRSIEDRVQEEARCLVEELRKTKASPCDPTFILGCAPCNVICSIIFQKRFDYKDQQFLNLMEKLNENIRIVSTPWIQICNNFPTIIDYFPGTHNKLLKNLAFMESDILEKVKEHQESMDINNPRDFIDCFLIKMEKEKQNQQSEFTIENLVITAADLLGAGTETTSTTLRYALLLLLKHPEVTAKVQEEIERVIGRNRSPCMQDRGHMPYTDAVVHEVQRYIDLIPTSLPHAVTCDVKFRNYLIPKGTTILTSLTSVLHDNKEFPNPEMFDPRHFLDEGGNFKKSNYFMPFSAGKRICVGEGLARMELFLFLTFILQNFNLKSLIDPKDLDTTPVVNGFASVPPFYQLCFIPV
hDAT+cocaine = changed hDAT dopamine uptake under cocaine IC80, either direction, primary screen, cocaine antagonist project, cell-based, LLC-PK1 hDAT, [14C]-dopamine uptake, MLSMR. Sodium-dependent dopamine transporter (Homo sapiens), Q01959. LLC-PK1 hDAT cells, [14C]-dopamine uptake with cocaine IC80; actives deviate in either direction. B-score at 10 µM. hit rate 1.3% among 110,000;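 active = Z score or B-score, a plate-position-corrected score, falls beyond the plate's 99.7% confidence bounds, in either direction; inactive = both scores lie inside the 99.7% bounds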;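 also: scored against the spread of the other compound wells on the same plate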
CYP2C19 act = human CYP2C19 activators, primary screen, biochemical, luminescence. 96,000 tested, under 10 active. Cytochrome P450 2C19 (Homo sapiens), P33261. AID 1025, 2008. activation factor at 5 µM. recombinant CYP2C19, luciferin-H EGE luminescence; active compounds read high; 0 = fully inhibited enzyme, 1 = untreated enzyme;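 active = activation factor of at least 2 at 5 µM in the primary screen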;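 also: 0 = wells with 2.5 mM tranylcypromine and 1 = vehicle-only wells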
CYP2C9 activ = human CYP2C9 activators, primary screen, biochemical, luminescence; activation factor at 5 µM; hit rate 1.4% among 96,000; Cytochrome P450 2C9 (Homo sapiens), P11712; recombinant CYP2C9, luciferin-H conversion; active compounds read high; factor 1 = untreated enzyme, 0 = blocked; AID 1024, 2008;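 active = activation factor of 2 or more for CYP2C9 at a 5 µM dose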;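 also: 0 = sulfaphenazole-blocked wells and 1 = vehicle-only wells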
D1 mod = D1 CRE-luciferase signal change, two-sided – cell-based, HEK293 D1, dopamine EC30, D1 allosteric modulator project, primary screen. dopamine EC30 potentiation; actives deviate in either direction. D(1A) dopamine receptor (Homo sapiens), P21728. hit rate 5.9% among 58,000. AID 641, 2007. B-score at 10 µM;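 active = luminescence count or its row- and column-corrected plate score outside the 99.7% band of the plate's sample wells, on either side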
CYP2C9 inhib = blockers of cytochrome P450 2C9 activity – biochemical, luminescence, ADME assay, primary screen | P11712 | CYP2C9 Supersomes, luciferin-H conversion | inhibition, % at 5 µM | hit rate 20% among 96,000 | AID 777, 2007;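 active = blocking of liver enzyme CYP2C9 beyond about 50% at 5 µM, limit read from the data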
An asterisk follows results filed as active; . = not tested or not shown.

SMILES	CYP2C19 inh	hDAT+cocaine	CYP2C19 act	CYP2C9 activ	D1 mod	CYP2C9 inhib
O=C1CC(c2ccc(Cl)c(Cl)c2)CC(O)=C1C=NCCN1CCNCC1 (stereo not given)	23	1.5	0.8	0.8	-1.4	20
c1ccc(-c2nc(CSc3n[nH]c(-c4cccs4)n3)cs2)cc1	60*	4.1*	0.4	0.7	.	33
Cc1cc(NS(=O)(=O)c2ccccc2)c(C)c(Cl)c1O	99*	-1.9	0	2.8*	0.053	-182
Cn1c(SCC(=O)NCc2ccccc2)nnc1C1CC1	1	-0.45	1	1.1	.	-8
Clc1ccc(-c2onc3c2CCCC3)cc1	12	0.57	0.9	0.8	.	18
COc1ccc(S(=O)(=O)NCc2csc(-c3cccnc3)n2)cc1	91*	0.1	0.1	0.3	.	68*
CN(Cc1ccccc1)S(=O)(=O)c1ccc2c(c1)n(C)c(=O)n2C	65*	0.74	0.3	1	-0.28	4
CC(C)Cc1[nH]c(=O)c(C#N)c2c1CCCC2	-7	0.02	1.1	0.7	.	27
COc1ccc(NC(=O)c2ccco2)cc1N	15	0.59	0.8	0.9	-1.5	13
O=C(Cn1nnc(-c2ccccc2NC(=O)c2ccco2)n1)Nc1ccccc1	32	0.15	0.7	0.1	0.69	92*
Cc1ccc(Nc2ncnc3nc[nH]c23)cc1Cl	0	-1.4	1	1	-3.5*	-2
COC(=O)c1nn(-c2c(C)n(C)n(-c3ccccc3)c2=O)cc1O	2	0.5	1	0.9	0.037	12
CCc1ccccc1NC1=NCC(=O)N1Cc1ccccc1	44	0.089	0.6	0.8	-0.21	15
O=C(CN1CCOCC1)Nc1ccc(C2CCCCC2)cc1	17	-0.25	0.8	0.8	0.027	16
COc1ccc(-c2noc(CSc3nnc(-c4ccccc4)n3C)n2)cc1	84*	2.4	0.2	0.3	.	66*
CCCC[C@@H]1CNC(=O)C(=O)N1CCc1cccc2ccccc12	.	1.4	.	.	.	.
N#C/C(=C\c1ccccc1Cl)C(=O)NC(=O)Oc1ccccc1	-1	0.79	1	1.2	.	-23
CS(=O)(=O)Nc1nnc(Cc2ccccc2)s1	.	-1.4	.	.	-0.017	.
Cc1cc(C(=O)CSc2nnc(-c3ccc(F)cc3)o2)c(C)n1CC1CCCO1 (stereo not given)	36	-0.017	0.6	0.7	.	27
COCCNc1oc(COc2cccc(C)c2)nc1C#N	57*	-0.18	0.4	0.9	0.063	10
CCN1CCN(c2ncc(C(=O)N3CCCc4ccccc43)c3ccccc23)CC1	81*	0.31	0.2	0.7	-0.75	26
COc1ccc(-c2cc(C(=O)Nc3c(C)nn(Cc4ccccc4Cl)c3C)no2)cc1OC	15	-0.053	0.8	0.4	-2	63*
CCn1c(/C=C/c2ccccc2)nc2ccccc21	44	2.2	0.6	2.6*	.	-163
O=C(OCc1nnc(-c2ccccc2)o1)c1ccco1	18	0.0028	0.8	0.9	-0.097	6
CC(=O)N1CCN(C(=O)CCc2nc3ccccc3c(=O)[nH]2)CC1	14	0.099	0.9	0.9	.	14
SMILES	CYP2C19 inh	hDAT+cocaine	CYP2C19 act	CYP2C9 activ	D1 mod	CYP2C9 inhib
COc1cccc(C(=O)Oc2cc(-c3ccccc3)no2)c1	-3	0.085	1	0.9	.	6
CCOC(=O)C(/C=C(\C#N)C(=O)OCC)=C(/N)N1CCN(c2c(C)cccc2C)CC1	16	-1.2	0.8	1.1	.	-10
COc1cccc(N2CCN(c3ncnc4c3[nH]c3ccc(F)cc34)CC2C)c1 (stereo not given)	59*	0.94	0.4	0.4	-5.2*	60*
O=S(=O)(c1ccccc1)c1nc(-c2ccccc2)oc1NCc1cccnc1	14	-0.17	0.9	0.9	2	11
COc1ccc(S(=O)(=O)NC(C(C)C)C(C)C)cc1OC	.	0.13	.	.	-0.016	.
COC(=O)[C@H](CCSC)NC(=O)Nc1ccc(C)cc1	60*	-0.16	0.4	0.9	-0.17	12
CCOc1ccc(-n2c(SCC(=O)Nc3ccc(OC)cc3OC)nc3c(c2=O)SCC3)cc1	39	-0.37	0.6	0.6	0.91	44
Cc1ccc(SC(C)C(=O)Nc2ncn[nH]2)cc1 (stereo not given)	25	-0.66	0.8	0.7	-0.45	28
CCOC(=O)C1CCCN(CC(O)COc2ccc(OC)cc2C(C)(C)C)C1 (stereo not given)	46	0.26	0.5	0.4	-0.12	56*
CCCN(CC1CC1)C(=O)CSc1nnc(-c2cc(-c3cccs3)nc3ccccc23)o1	0	-0.011	1	0.4	.	55*
CC1CCN(CC(=O)n2c3c(c4ccccc42)CCCC3)CC1	68*	-0.54	0.3	1.3	.	-29
CCCOP(=O)(c1ccc(N(C)C)cc1)C(O)c1cccnc1 (stereo not given)	-7	-0.15	1.1	1.1	.	-10
CCn1cc(-c2nnnn2-c2ccc(Cl)cc2)c(=O)c2ccccc21	9	0.28	0.9	1.1	.	-15
COC(=O)C[C@H]1c2cc(F)ccc2S(=O)(=O)N1Cc1ccccc1	.	-0.42	.	.	.	.
CC(=O)N1CCc2cc(S(=O)(=O)NC(CC(C)C)C(=O)N3CCn4c3nc3ccccc34)ccc21 (stereo not given)	51*	-0.62	0.5	0.4	-0.11	57*
CCOC(=O)c1ccc(CNC(=O)c2n[nH]c(=O)c3ccccc23)o1	16	0.9	0.8	0.6	0.66	40
CCN1c2ccccc2-c2nc3ccccc3n2C1c1ccco1 (stereo not given)	28	-0.64	0.7	0.4	.	59*
O=C(CCC1COc2ccccc2O1)Nc1ccccn1 (stereo not given)	44	1.1	0.6	1	3	1
COc1ccc(CNC(=O)C2CC(c3ccc(F)cc3)=NO2)cc1 (stereo not given)	8	0.55	0.9	1	0.12	3
COc1cccc2c3c(c(C)nc12)CC(C)O3 (stereo not given)	-4	-0.23	1	0.9	-3.4*	9
Cc1ccccc1Nc1c(N)c(=O)oc2ccccc12	96*	-7.7*	0	0.4	.	65*
Cc1ccc(C)c(C(=O)CCC(=O)Nc2cccnc2)c1	48	0.36	0.5	1.2	-0.037	-23

Source: PubChem BioAssay (several laboratories)
